Assay results as given in PubChem BioAssay AID596 (National Center for Advancing Translational Sciences (NCATS), 2007).
Hit rate of the full screen: of about 71,000 compounds, about 1,400 (2%) were called active. Another 3% or so got no clear call; they are omitted. The call rests on the fitted dose curve; in most records, active means well fitted curve in the direction sought with a large enough effect; inconclusive means small, poorly fitted or top-dose-only effect; inactive means no such curve, though single readings can be large or run the other way. Shown is part of a subset that was picked to be rich in actives. Non-standard residues stand in square brackets, D forms with d. Residues, ends and D or L forms follow the SMILES beside them. ξ: configuration not given here. ξV = CC(C)C(N)C(=O)O

The compounds below were run against Microtubule-associated protein tau (Homo sapiens) (UniProt P10636) (assay: qHTS Assay for Tau Filament Binding). Details: recombinant tau filaments, thioflavin S fluorescence, 15 h, filaments grown with octadecylsulfate alongside compound; series mostly up to 57.1 µM; activity change, negative = inhibition: at the top concentration.
Procedure, shortened: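 Tau 2 uM in ThS buffer dispensed; compound added; 60 uM ODS added (finals 1 uM tau, 30 uM ODS); 15 h 37 C; fluor ex450/em510.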
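Further: actives lower thioflavin S fluorescence by blocking filaments or displacing dye.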
On the % scale 0 is the no-effect control and ±100 the full control effect; potency means the concentration at half of the fitted maximal effect.

Microtubule-associated protein tau (Homo sapiens), sequence (P10636 whole entry, looked up): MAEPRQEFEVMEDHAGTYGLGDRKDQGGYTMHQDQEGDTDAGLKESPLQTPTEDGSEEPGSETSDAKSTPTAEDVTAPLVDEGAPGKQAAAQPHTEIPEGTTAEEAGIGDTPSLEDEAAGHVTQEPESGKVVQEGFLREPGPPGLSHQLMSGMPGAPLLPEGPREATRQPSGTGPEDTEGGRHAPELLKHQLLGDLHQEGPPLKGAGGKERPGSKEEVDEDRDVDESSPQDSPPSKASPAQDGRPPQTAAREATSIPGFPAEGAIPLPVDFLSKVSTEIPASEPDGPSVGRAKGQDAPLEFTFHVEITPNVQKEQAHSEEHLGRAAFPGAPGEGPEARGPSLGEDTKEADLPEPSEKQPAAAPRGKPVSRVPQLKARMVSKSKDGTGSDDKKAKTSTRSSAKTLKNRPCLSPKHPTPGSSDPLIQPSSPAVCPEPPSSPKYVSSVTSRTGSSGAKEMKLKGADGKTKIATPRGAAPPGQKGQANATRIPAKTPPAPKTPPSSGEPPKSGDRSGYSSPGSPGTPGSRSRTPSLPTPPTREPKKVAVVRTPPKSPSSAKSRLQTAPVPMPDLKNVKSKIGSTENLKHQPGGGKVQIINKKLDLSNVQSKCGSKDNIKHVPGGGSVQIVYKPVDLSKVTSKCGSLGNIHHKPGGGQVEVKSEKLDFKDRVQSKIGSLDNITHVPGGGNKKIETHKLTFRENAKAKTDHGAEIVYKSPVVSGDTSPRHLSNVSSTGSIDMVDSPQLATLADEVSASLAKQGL

Activity change, negative = inhibition, inactive:
COC(=O)c1ccc(CN(c2ccccc2OC)S(=O)(=O)c2cccs2)o1 5.3%
CCc1c(C)nc2ncnn2c1N1CCC(C(=O)NCc2ccc3c(c2)OCO3)CC1 6.8%
NC1(C(=O)OCc2ccccc2)CCCC1 6.1% [at 11.4 µM]
O=C(CSc1nnc(Cc2ccccc2)n1-c1ccccc1)N1CCOCC1 -4%
CCCC(Cl)CCCC(Cl)CCC(Cl)CCC(Cl)CCC(Cl)CCCC(Cl)CCC (stereo not given) -0.1%
Cc1ccc2nc(-c3ccccc3)cc(C(=O)O)c2c1 1.3%
O=C(OC1CCOC1=O)c1ccc(-c2nc3ccccc3s2)s1 (stereo not given) -28.6%
COc1ccccc1-c1nc(NCCNC(C)=O)c2ccccc2n1 -3.8%
CCOc1ccc(NC(=O)CCS(=O)(=O)c2cccc3nsnc23)cc1 -9.9%
CCn1c(SCC(=O)NCC2CCCO2)nc2cc(S(=O)(=O)N3CCCCC3)ccc21 (stereo not given) 0.9%
COc1cccc(Cn2c(=O)cnc3cncnc32)c1 -17.1%
COc1cc([C@H]2c3cc4c(cc3[C@@H](O[C@@H]3O[C@H]5CO[C@@H](C)O[C@]5(O)C[C@H]3O)[C@@H]3COC(=O)[C@H]23)OCO4)cc(OC)c1O 0.5%
COc1ccc(-n2c(=O)c(C)nc3cnc(N4CCOCC4)nc32)cc1 -8.4%
Cc1ccnc(SCCn2c(N(C)Cc3ccccc3)nc3c2c(=O)n(C)c(=O)n3C)n1 0.1%
COc1ccccc1CNc1nc(-c2c(C)noc2C)nc2ccccc12 91.2%
O=C(O)CC(C(=O)O)C(CC(=O)O)C(=O)O (stereo not given) -2.3%
O=C(Cl)c1ccccc1[N+](=O)[O-] 8%
COc1ccccc1-c1cc(NCc2cccs2)ncn1 -0.6%
C/C=C/C=C/C(=O)O -9.3%
Cc1ccccc1C(=O)O 1%
O=C(CSc1nc2[nH]ncc2c(=O)n1-c1ccccc1)N1CCCc2ccccc21 13.4%
CCOC(=O)c1cn(CC(=O)Nc2ccc(C(C)C)cc2)nn1 -18%
C=CCOC(=O)c1ccccc1C(=O)OCC=C 3.3%
O=c1c(-c2cccs2)nc2cnc(Oc3ccccc3)nc2n1-c1ccccc1 47.6%
Cc1ccc(C)n1C(Cc1ccccc1)C(=O)O (stereo not given) 28.1%
C[C@]12C=CC(=O)C=C1CC[C@@H]1[C@@H]2C(=O)C[C@@]2(C)[C@H]1CC[C@]2(O)C(=O)CO -6.3%
COc1ccccc1CNc1ncncc1-c1cccc(NS(C)(=O)=O)c1 -1.8%
CC(=O)OCCC(C)C -0.1%
CC(C)CNS(=O)(=O)c1ccc(OCC(=O)Nc2ccc3c(c2)OCO3)c(Cl)c1 101%
CCN(CC)CCN1C(=O)C(=O)/C(=C(/O)c2ccccc2)C1c1ccccc1F (stereo not given) 6.1%
Cc1ccc2oc(=O)ccc2c1 4.9%
CC(C)n1c(SCC(=O)Nc2ccccc2N2CCCCC2)nc2c1c(=O)n(C)c(=O)n2C 5%
O=C1C(=O)N(CCN2CCOCC2)C(c2ccccn2)/C1=C(/O)c1ccc(Cl)cc1 (stereo not given) 64.6%
COCCn1c(=O)c(-c2cc(F)cc(F)c2)nc2cncnc21 -1.7%
O=C(OCC(COC(=O)c1ccccc1)(COC(=O)c1ccccc1)COC(=O)c1ccccc1)c1ccccc1 2.5%
O=C(NCCN1CCOCC1)[C@H](Cc1ccccc1)N1C(=O)c2ccccc2C1=O -0.8%
COCCCNC(=O)CSc1nc2ccc(N3CCOCC3)cc2c(=O)n1CCc1ccccc1 -17.5%
CO[C@@H]1/C=C\O[C@]2(C)Oc3c(C)c(O)c4c(O)c(c(CN(C)C)c(O)c4c3C2=O)NC(=O)/C(C)=C\C=C[C@@H](C)[C@@H](O)[C@H](C)[C@@H](O)[C@H](C)[C@H](OC(C)=O)[C@@H]1C 3.4% [at 11.4 µM]
CCCCCCc1ccc(O)cc1O -23.7%
COc1ccccc1-c1nc(N2CCN(C)CC2)c2ccccc2n1 -25.5%
CC(C)Nc1nc(N(c2ccccc2)c2ccccc2)nc(-n2ccnc2)n1 5%
CCCCCCN(C(=O)CCCCCN1C(=O)NC(c2ccc(C(F)(F)F)cc2)C(C(=O)OCc2ccccc2)=C1C)C(C(=O)NCCCC)c1ccc(OCC(=O)OC)c(C(=O)OC)c1 (stereo not given) 72.4%
CC(=O)NC(C(=O)NCC(N)=O)C(C)C (stereo not given) (Ac-[ξV]-Gly-NH2) -2.7%
COCCn1c(=O)c(CCc2ccccc2)nc2cnc(N3CCNCC3)nc21 10.5%
O=C(O)CCCCC(=O)O 0%
Cc1cccc(Br)c1 0.5%
O=S(=O)(NCc1cccnc1)c1ccc(Br)s1 -1.9%
COc1cccc(-c2nc(Nc3ccncc3)c3ccccc3n2)c1 105%
CC(C)(C)[Si](OCC[C@@H]1C[C@@]1(C)[C@@H](NP(=O)(c1ccccc1)c1ccccc1)c1ccccc1)(c1ccccc1)c1ccccc1 -2.3%
Cc1c(C(=O)OCC(=O)N(CCC#N)c2ccccc2)oc2c1ccc1ccccc12 7.5%
C1CCC2OC2C1 (stereo not given) 2.7%
COC(=O)[C@@]1(C)C=C[C@@H](Cc2ccccc2)N1C(C)=O -6.5%
CCCn1c(SCC(N)=O)nnc1C(C)C 2.8%
CC1CC(c2ccccc2)n2nc(NC(=O)c3cccs3)nc2N1 (stereo not given) 7.4%
Cc1cccc(OCC(O)Cn2c(=N)n(CCN3CCOCC3)c3ccccc32)c1 (stereo not given) 16%
Cc1cccc(NC(=O)CSC(N)=O)c1C 3.4%
O=C(c1cnccn1)N1CCC2(CCN(Cc3cc(C(F)(F)F)cc(C(F)(F)F)c3)CC2)CC1 -9.4%
CC(=O)Nc1cccc(Oc2cc(C#N)c(C#N)cc2N2CCOCC2)c1 -24.1%
Cc1ccc(Nc2cc(=O)n(C3CCCCC3)c(=O)[nH]2)cc1C 120%
CC(Cc1ccccc1)C(=O)N(C)Cc1ccccc1 (stereo not given) -18.4%
CC1=Nn2c(nnc2-c2ccccc2)SC1 1.3%
COc1cccc(-c2nc3cc(C)ccc3o2)c1 -7.9%
CCNc1ncc2ncc(=O)n(Cc3cccc(OC)c3)c2n1 2%
Cc1cc(C(=O)O)ccc1[N+](=O)[O-] -1.2%
Cc1ccc2c(NC(=O)C3CC3)cccc2n1 -1.6%
CC/C=C/C/C=C/C/C=C/CCCCCCCC(=O)OCC -12.2%
COCC(C)NC(=O)c1ccc(Cl)c(Cl)c1 (stereo not given) 6.1%
CC(=O)N1[C@H](C)C=C[C@]1(Cc1ccccc1)C(=O)NCc1ccccn1 0.2%
N=C(CC(=O)Nc1ccccn1)c1ccccc1 -2.3% [at 11.4 µM]
COc1ccc(F)cc1S(=O)(=O)Nc1ccc2c(c1)OCO2 -5.1%
CCOC(=O)CSc1nnc(NC(=O)c2cccc(S(=O)(=O)N3CCCCC3)c2)s1 5.8%
COc1ccc(-c2n[nH]c(C)c2-c2ccc(OC)c(OC)c2)c(O)c1 1.1%
CCCCN(CC)C(=O)CN(C)S(=O)(=O)c1cccc2nsnc12 -4.7%

Potency, active:
COc1ccc(N=Cc2c(O)[nH]c3ccccc23)cc1OC 12.6 µM
CCN1C(=O)c2cccc3c(N)ccc1c23 25.1 µM
c1ccc2c(Nc3ccncc3)nc(-c3ccoc3)nc2c1 7.94 µM
Cc1nc(C)c(C(=O)Nc2cccc(C)c2C)o1 15.8 µM
CNc1nc(-c2ccccc2OC)nc2ccccc12 12.6 µM
c1ccc(CSc2nnc(-c3ccco3)c(-c3ccco3)n2)cc1 7.94 µM
COc1cccc(Nc2ncc3ncc(=O)n(C4CC4)c3n2)c1 12.6 µM
O=[n+]1c2c(n([O-])c3cc(Br)ccc31)CCC2 25.1 µM
Cc1nn2c(c1-c1ccccc1)N=C(c1ccco1)CC2c1ccccc1 (stereo not given) 10 µM
CCc1ccc2oc(-c3ccc(N)cc3)nc2c1 25.1 µM
O=c1cc(-c2ccc(O)c(O)c2)oc2cccc(O)c12 39.8 µM
C#CCCCCCCCCCCCCCCCC(=O)O 31.6 µM
CN(C(=O)COc1nnc(-c2cccs2)c(-c2cccs2)n1)c1ccccc1 25.1 µM
CCOc1ccc(-c2cn(S(=O)(=O)c3cccc4nsnc34)nc2N)cc1 25.1 µM
COc1ccc(CCn2c(=N)c(C(=O)NCc3ccco3)cc3c(=O)n4cccc(C)c4nc32)cc1 2 µM
CC(=O)N1CCN(c2ccc(NCc3ccc(C(C)C)cc3)cc2)CC1 25.1 µM
COc1cc(Br)cc(/C=N/c2ncn[nH]2)c1O 1.58 µM
COc1ccc(OC)c(Nc2nc(-c3ccc(O)c(O)c3)cs2)c1 20 µM
N/C(=N\c1nc2ccccc2o1)NC(=O)C(Cc1ccccc1)N1C(=O)c2ccccc2C1=O (stereo not given) 12.6 µM

Potency, inactive:
O=C(CN1CCN(c2ccc(F)cc2)CC1)Nc1cccc(C(F)(F)F)c1
Cc1cc(C)cc(N)c1
CCN(CC)C(=O)c1sc(NC(=O)c2ccco2)c(C#N)c1C
